The whole screen tested about 1,900 compounds, of which about 40 (2%) showed an effect of 50% or more. This is one part of a sample in which strong results are shown more often than they occur. Residues, ends and D or L forms follow the SMILES beside them.
target: human SGLT1 (hSGLT1) (human, UniProt P13866); assay: primary screen, percent of control activity; higher = less effect of the substance; design: single well; settings: 50 µM
Procedure: Two days before the assay, CHO‐wild type and CHO‐hSGLT1 cells were seeded in maintenance medium at 25 000 cells/well in clear‐bottom black 96‐well cell culture plates. Before the assay, cells were washed 3 times with 150 μL/well D‐glucose free DMEM with 0.3% (w/v) BSA. Library compounds at 50 μmol/L (singlicate) prepared in D‐glucose free DMEM with 160 μmol/L 1‐NBD‐glucose and 0.3% (w/v) BSA and negative controls (triplicate) were added at 100 μL/well and placed in a humidified incubator at 37°C with 5% CO2 for 90 minutes. Next, cells were washed 3 times with DMEM with 0.3% (w/v) BSA (150 μL/well). Care was taken to remove all medium after the last wash. Finally, 1‐NBD‐glucose was extracted from the cells by adding 10 μL/well isopropanol and orbital shaking for 5 minutes at 600 rpm, followed by incubation in the dark for 30 minutes. Fluorescence was measured on a Tecan Infinite M200 Microplate Reader (Tecan, Männedorf, Switzerland) with excitation at 445 nm and emission at 525 nm. The amount of 1‐NBD‐glucose taken up by the CHO‐wild type or CHO‐hSGLT1 cells in the presence or absence of test compounds was interpolated from 1‐NBD‐glucose calibration standards. The background uptake by CHO‐wild type was subtracted from the uptake by CHO‐hSGLT1. Background corrected uptake with test compound was expressed as a percentage of corrected uptake without test compound.

human SGLT1 (hSGLT1), sequence (P13866 whole entry, looked up): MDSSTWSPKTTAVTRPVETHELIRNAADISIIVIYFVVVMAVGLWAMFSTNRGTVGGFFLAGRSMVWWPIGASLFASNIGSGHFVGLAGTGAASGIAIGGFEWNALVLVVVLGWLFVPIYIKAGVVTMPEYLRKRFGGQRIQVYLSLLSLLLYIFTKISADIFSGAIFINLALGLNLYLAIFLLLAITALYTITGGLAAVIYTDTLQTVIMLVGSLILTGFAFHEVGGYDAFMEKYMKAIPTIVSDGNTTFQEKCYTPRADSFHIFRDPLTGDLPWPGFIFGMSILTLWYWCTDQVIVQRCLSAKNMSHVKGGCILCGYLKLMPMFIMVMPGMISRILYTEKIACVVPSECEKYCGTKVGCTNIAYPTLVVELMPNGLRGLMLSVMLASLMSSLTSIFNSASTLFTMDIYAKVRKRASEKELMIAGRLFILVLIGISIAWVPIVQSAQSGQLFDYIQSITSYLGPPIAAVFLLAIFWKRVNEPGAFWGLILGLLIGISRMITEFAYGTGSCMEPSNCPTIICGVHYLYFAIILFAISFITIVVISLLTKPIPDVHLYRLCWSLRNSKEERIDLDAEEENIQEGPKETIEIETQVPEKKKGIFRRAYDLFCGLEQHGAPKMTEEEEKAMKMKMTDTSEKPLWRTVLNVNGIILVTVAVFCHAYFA

Row | SMILES | NORMALIZED SGLT1 ACTIVITY (%)
1 | Cc1ccc2c(Cl)cc(Cl)c(O)c2n1 | 100
2 | CCOc1nc2cccc(C(=O)OC(C)OC(=O)OC3CCCCC3)c2n1Cc1ccc(-c2ccccc2-c2nnn[nH]2)cc1 (stereo not shown) | 36
3 | CCOP(=S)(OCC)SCSCC | 47
4 | Cc1ccc(O)c(C(CCN(C(C)C)C(C)C)c2ccccc2)c1.O=C(O)C(O)C(O)C(=O)O (stereo not shown) | 78
5 | Oc1c(Cl)c(Cl)c(Cl)c(Cl)c1Cl | 622
6 | CC(C)CCCC(C)[C@H]1CCC2C3CC=C4C[C@@H](O)CC[C@]4(C)C3CC[C@@]21C (stereo partly shown) | 120
7 | O=C(O)COc1ccc(Cl)cc1Cl | 196
8 | COc1cc(OC)c(OC)cc1C=O | 189
9 | CC1(C)C2CC(=O)O[C@@]3(C)C4=CC(=O)O[C@@H](c5ccoc5)[C@]4(C)CCC3[C@@]2(C)C=C[C@H]1O (stereo partly shown) | 132
10 | O=C(O)c1cc2cc(Cl)ccc2[nH]1 | 238
11 | CCN1CCCC(OC(=O)C(c2ccccc2)c2ccccc2)C1.Cl (stereo not shown) | 90
12 | CCC[C@@H]1CCCCN1 | 85
13 | COC(=O)Nc1nc2ccc(S(=O)c3ccccc3)cc2[nH]1 (stereo not shown) | 125
14 | CCC(CCC(C)[C@H]1CCC2C3CC=C4C[C@@H](O)CC[C@]4(C)C3CC[C@@]21C)C(C)C (stereo partly shown) | 106
15 | CCOP(=S)(OCC)Oc1ccc2c(C)c(Cl)c(=O)oc2c1 | 118
16 | COc1ccc2c(=O)cc(-c3ccccc3OC)oc2c1 | 139
17 | CCN(CC)C(C)CN1c2ccccc2Sc2ccccc21.Cl (stereo not shown) | 46
18 | N[C@@H](Cc1ccccc1)C(=O)N[C@@H](Cc1ccc(O)cc1)C(=O)O (H-Phe-Tyr-OH) | 112
19 | CCCCCCc1ccc(O)cc1O.Nc1c2ccccc2nc2ccccc12 | 383
20 | CCC(C)(C)C(=O)O[C@H]1C[C@@H](C)C=C2C=C[C@H](C)[C@H](CC[C@@H]3C[C@@H](O)CC(=O)O3)[C@H]21 | 96

Row | SMILES | NORMALIZED SGLT1 ACTIVITY (%)
21 | Cc1ccc(N(CC2=NCCN2)c2cccc(O)c2)cc1.Cl | 62
22 | CC1(C)C(=O)C=C[C@@]2(C)C1C[C@@H](O)[C@]1(C)C2CC[C@@]2(C)[C@H](c3ccoc3)OC(=O)[C@H]3O[C@]321 (stereo partly shown) | 103
23 | N.N.[Cl][Pt][Cl] | 90
24 | COc1cc(O)c(C(=O)c2ccccc2)cc1O | 235
25 | NC(Cc1c[nH]cn1)C(=O)Nc1ccc2ccccc2c1 (stereo not shown) | 153
26 | C[C@H]1CC2C3CCC4=CC(=O)C=C[C@]4(C)[C@@]3(F)[C@@H](O)C[C@]2(C)[C@@]1(O)C(=O)CO (stereo partly shown) | 241
27 | Cc1cc(O)c2c(c1)C(=O)c1cc(O)cc(O)c1C2=O | 118
28 | CC1(C)Oc2ccc3ccc(=O)oc3c2CC1O (stereo not shown) | 159
29 | CC1(C)CC[C@@]2(C(=O)O)C(C1)C1=CCC3[C@@]4(C)CC[C@H](O)C(C)(C)C4CC[C@@]3(C)[C@]1(C)C[C@@H]2O (stereo partly shown) | -6
30 | CC(C)=CCCC1(C)C=Cc2c(O)c3c(c(CC=C(C)C)c2O1)OC12C(=CCCC1C(C)(C)O[C@@]2(C/C=C(\C)C(=O)O)C(=O)O)C3=O (stereo partly shown) | 39
31 | CN1CCC(=C2c3ccccc3Sc3ccccc32)CC1.O=C(O)/C=C\C(=O)O | 36
32 | CC(=O)O[C@@H]1CC2C(C)(C)CCC(=O)[C@]2(C)C2CC[C@@]3(C)[C@H](c4ccoc4)OC(=O)C4OC43[C@@]21C (stereo partly shown) | 126
33 | CN(C)CCC=C1c2ccccc2CCc2ccccc21.Cl | 59
34 | ClC1=C(Cl)C2(Cl)C3C4CC(C5OC45)C3C1(Cl)C2(Cl)Cl (stereo not shown) | 136
35 | Cc1cc(C2CCCCC2)n(O)c(=O)c1.NCCO | 182
36 | CCCCC(CC)CNC(=N)NC(=N)NCCCCCCNC(=N)NC(=N)NCC(CC)CCCC.Cl.Cl (stereo not shown) | 36
37 | COc1ccc(C(=O)c2ccccc2O)c(O)c1 | 111
38 | CN[C@@H](C)[C@@H](O)c1ccccc1.Cl | 120
39 | CC(C)CCCC(C)[C@H]1CCC2C3C(=O)C=C4C[C@@H](O)CC[C@]4(C)C3CC[C@@]21C (stereo partly shown) | 95
40 | Cl.Nc1c(Br)cc(Br)cc1CNC1CCC(O)CC1 (stereo not shown) | 99

Row | SMILES | NORMALIZED SGLT1 ACTIVITY (%)
41 | CC(=O)Oc1cc2c(c(C)c1OC(C)=O)CC1OC13[C@@]2(C)CC[C@@]1(C)C2C[C@](C)(C(=O)O)CC[C@]2(C)CC[C@]31C (stereo partly shown) | 204
42 | C#CCCCCCCCCCCCC(O)CC(O)COC(C)=O.C=CCCCCCCCCCCCC(O)CC(O)COC(C)=O (stereo not shown) | 197
43 | CCCCN1CCCCC1C(=O)Nc1c(C)cccc1C.Cl (stereo not shown) | 42
44 | CC1(C)NC(=O)N(c2ccc([N+](=O)[O-])c(C(F)(F)F)c2)C1=O | 222
45 | C[C@H]1[C@H](C)CC[C@]2(C(=O)O)CC[C@]3(C)C(=CC[C@@H]4[C@@]5(C)CC[C@H](O)C(C)(C)[C@@H]5CC[C@]43C)[C@H]12 | 84
46 | COc1cc(-c2coc3cc(O[C@@H]4O[C@H](CO)[C@@H](O)[C@H](O)[C@H]4O)c(OC)c(O)c3c2=O)cc(O)c1OC | 111
47 | COc1ccc2c(c1)OC/C(=C\c1ccc(OC)c(O)c1)C2=O | 140
48 | O=C(Cn1ccnc1[N+](=O)[O-])NCCO | 119
49 | CC(C)NC(=N)NC(=N)Nc1ccc(Cl)cc1.Cl | 130
50 | COc1ccc2[nH]cc(CCN)c2c1.Cl | 120
51 | CC1(C)CC[C@]2(C)CC[C@]3(C)C(=CCC4[C@@]5(C)CC[C@H](O)C(C)(C)C5CC[C@]43C)C2C1 (stereo partly shown) | 91
52 | O=P(O)(O)O.c1ccc(CN(CC2=NCCN2)c2ccccc2)cc1 | 87
53 | C[C@H]1OC(n2cc(F)c(=O)[nH]c2=O)C(O)[C@@H]1O (stereo partly shown) | 112
54 | CC(C)=CCCC1(C)C=Cc2c(O)c3c(c(CC=C(C)C)c2O1)OC12C(=CC4CC1C(C)(C)OC2(C/C=C(/C)C(=O)O)C4=O)C3=O (stereo not shown) | 163
55 | CC(=O)O[C@@H]1CC(=O)[C@@]2(C)C(CC(=O)[C@]3(C)C2CC[C@@]2(C)[C@H](c4ccoc4)OC(=O)C4OC423)C1(C)C (stereo partly shown) | 92
56 | CCOP(=S)(OCC)SCCSCC | 77
57 | O=C(/C=C/C=C/c1ccc2c(c1)OCO2)N1CCCCC1 | 87
58 | CC(C)=CCCC1(C)C=Cc2c(O)c3c(c(CC=C(C)C)c2O1)OC12C(=CC4CC1C(C)(C)OC2(C/C=C(/C)C(=O)O)C4O)C3=O (stereo not shown) | 174

Reference: PMC6664820, “Novel natural and synthetic inhibitors of solute carriers SGLT1 and SGLT2” (Pharmacology Research & Perspectives, 2019)
